Compound activity from PubChem BioAssay.
ELG1 repair inh: qHTS screen for small molecules that inhibit ELG1-dependent DNA repair in human embryonic kidney (HEK293T) cells expressing luciferase-tagged ELG1 | HEK293T ELG1-luciferase reporter, luminescence, 16 h; DNA damage induced by 5-fluorouridine | Potency, µM (top dose mostly 46.1 µM), for inactives: top-dose activity change, negative = inhibition, most hits filed as inhibitors | 330,000 compounds, 2.3% hits | AID 504467, 2011; further: potency means the concentration at half of the fitted maximal effect; nearly all actives have a fitted effect of over 55% in size
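DMSO vehicle served as the neutral condition. Each well held 2,000 cells given 5-fluorouridine plus compound; after 16 hr at 37 °C/5% CO2, ONE-Glo was added and luciferase measured 30 min later.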
HT1080 IDH1KD tx: qHTS for induction of synthetic lethality in tumor cells producing 2HG: qHTS for the HT-1080-IDH1KD cell line. Potency, µM (doses to about 46.1 µM), without a hit: at the top dose activity, negative = toxicity, actives largely listed as cytotoxic. AID 686971, 2013. 360,000 compounds, 2% hits. HT-1080 IDH1 knockdown viability, ATP luminescence, 48 h;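 further: potency means the concentration at half of the fitted maximal effect; 0% = DMSO wells and -100% = cell-free medium wells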
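Viability of IDH1-knockdown HT-1080 fibrosarcoma cells was assessed by CellTiter-Glo after 48 h at 37 °C with titrated compound; concentration-effect curves were classified by fit quality and response size.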
IL1B secr inh: qHTS for Inhibitors of Inflammasome Signaling: IL-1-beta AlphaLISA Primary Screen; THP-1 LPS/ATP IL-1B secretion, AlphaLISA, 16 h; stronger effect = lower value; activity change, % at 57.5 µM; 360,000 compounds, 4.7% hits; in the data active means activity change below about -50%; inconclusive means mostly about -30% to -49%
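Secreted IL-1B measured by AlphaLISA bead assay after 16 h compound exposure of THP-1 cells; compounds (final up to 57.5 uM) added 1 h before LPS (250 ng/mL) and ATP (1.25 mM) stimulation; lower signal means less secretion.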
DT40 TDP1 no CPT: qHTS for Inhibitors of human tyrosyl-DNA phosphodiesterase 1 (TDP1): qHTS in cells in absence of CPT | DT40 Tdp1-/- hTDP1 cells, no CPT, ATP luminescence, 48 h | Potency, µM (top dose mostly 46.2 µM), inactives show at the highest dose activity change, negative = growth inhibition, usual class: inhibitors | 420,000 compounds, 15% hits; further: potency means the concentration at half of the fitted maximal effect; nearly all actives have a fitted effect of over 55% in size
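Growth of hTDP1-complemented DT40 Tdp1-knockout cells is measured by ATP luminescence after at least 48 hr compound exposure at 37 °C, with DMSO substituting for the 20 nM CPT used in the parallel screen.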
HT1080-NT tox: qHTS for induction of synthetic lethality in tumor cells producing 2HG: qHTS for the HT-1080-NT fibrosarcoma cell line | Potency, µM (highest dose often 46.1 µM), for inactives: at the top dose activity, negative = less viability, hits mostly cytotoxic | AID 686970, 2013 | HT-1080-NT fibrosarcoma viability, CellTiter-Glo ATP luminescence, 48 h | 360,000 compounds, 1.6% hits;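 further: NT is the 2HG producing partner of a matched IDH1 knockdown line; potency means the concentration at half of the fitted maximal effect; 0% = DMSO-treated cells and -100% = media-only wells without cells; nearly all actives have a fitted effect of over 55% in size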
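Compounds were tested in concentration-response format on HT-1080-NT cells for 48 hours at 37 degrees C. Cell viability came from CellTiter-Glo luminescence; curves were classified by r2, response magnitude and activity.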
TDP1 cell CPT: qHTS for Inhibitors of human tyrosyl-DNA phosphodiesterase 1 (TDP1): qHTS in cells in presence of CPT; chicken DT40 Tdp1-/-;hTDP1 cells + 20 nM CPT, ATP luminescence, 48 h; Potency, µM (titrated, usually from 46.2 µM), without a hit: top-dose activity change, negative = growth inhibition, hits mostly inhibitors; 420,000 compounds, 12% hits; further: potency means the concentration at half of the fitted maximal effect; nearly all actives have a fitted effect of over 55% in size
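Cell growth measured by CellTiter-Glo luminescence after a minimum 48 h, 37 C compound exposure with 20 nM CPT in Tdp1-knockout DT40 cells stably expressing hTDP1, seeded 400/well; qHTS titration format.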
* hit, by the source's call; ? = inconclusive; . = not tested or not shown; [ ] = another dose, or the depositor's remark. Rows were chosen to be rich in hits. Some 19% of all compounds tested hit in one or more screens of this group. Unless noted, the call rests on the fitted dose curve; in most records, active means well fitted curve in the direction sought with a large enough effect; inconclusive means small, poorly fitted or top-dose-only effect, or another doubt; inactive means no such curve, though single readings can be large; an effect the other way counts as inactive or inconclusive. Unless noted, on the % scale 0 is the no-effect control and ±100 the full control effect.

SMILES | ELG1 repair inh | HT1080 IDH1KD tx | IL1B secr inh | DT40 TDP1 no CPT | HT1080-NT tox | TDP1 cell CPT
C=C(CCO)C1=CCN(S(=O)C(C)(C)C)[C@@H]1CCO (stereo partly specified) | . | -1% | 12 | -4% | -1% | -3%
O=C(CN1CCN(Cc2ccccc2)CC1)Nc1ccccc1 | 3% | -15% | 10 | 8% | 4% | -20%
COc1ccc(/C=C/C(=O)OCC(=O)NC2CCS(=O)(=O)C2)cc1 (stereo unspecified) | -2% | -4% | -6 | -21% | -6% | 0%
CC(C)(C)NS(=O)(=O)c1ccc(C(=O)Nc2ccc3c(c2)OCO3)cc1 | ? | ? | 1 | -20% | ? | -2%
O=CC1=C(N2CCOCC2)/C(=C/c2ccc(Cl)cc2)CC1 | ? | -5% | -19 | 21µM* | -1% | ?
Cc1ccc(C2=Nc3ccccc3N(CC(=O)NCc3ccc(Cl)cc3)C(=O)C2)cc1C | . | . | . | 15µM* | . | ?
O=C(CN1C(=O)NC2(CCCC2)C1=O)NCc1ccc(Cl)cc1 | 19% | -5% | -51* | 3% | -2% | 1%
CCOC(=O)c1c(NC(=O)CSc2nnc(-c3ccccc3)n2CC)sc(C(C)=O)c1C | ? | -10% | -16 | ? | -1% | ?
CC(C)n1c(N2CCN(C(=O)NCc3ccccc3)CC2)nc2ccccc21 | -10% | 13% | -25 | 23µM* | 12% | ?
COc1ccc(S(=O)(=O)N2CCN(C(=O)CCSc3ccccc3)CC2)cc1 | ? | -8% | -4 | ? | -3% | 12µM*
COc1cc2c(cc1NC(=S)NC(=O)/C=C/c1ccc(OC)c(OC)c1)oc1ccccc12 | 0% | -12% | 23 | 5% | 8% | 6%
CC1C(=O)N(Cc2ccc([N+](=O)[O-])cc2)c2ccccc2N1C(=O)C1CC1 (stereo unspecified) | -25% | 0% | 0 | ? | 1% | ?
COc1ccccc1NC(=O)C[n+]1ccccc1C | ? | 10% | 6 | 5% | 24% | 20%
Cc1cc(C(=O)NC2CCCCCC2)c2ccccc2n1 | -3% | -7% | 5 | -12% | -1% | -14%
CC(Sc1ccc(S(=O)(=O)N2CCOCC2)cn1)c1ccccc1Cl (stereo unspecified) | ? | -12% | -3 | 29µM* | -17% | ?
O=C(Nc1ccc(CN2CCCCC2)cc1)Nc1ccc(Br)cc1Cl | 9% | -13% | -85* | 16µM* | -10% | 18µM*
COc1ccc(Cn2nnnc2C(c2cc3ccc(OC)cc3[nH]c2=O)N2CCCCCC2)cc1 (stereo unspecified) | ? | -15% | -13 | 23µM* | -26% | 16µM*
CCC1(c2ccc(F)cc2)NC(=O)N(CC(=O)Nc2ccc(S(N)(=O)=O)cc2)C1=O (stereo unspecified) | 0% | 5% | 2 | 15% | 2% | 3%
COc1ccc(CNC(=O)Cc2c(C(=O)O)c(C)cn2C)cc1 | . | . | . | 3% | . | 0%
CN(C)CC/C=C1\c2ccccc2Sc2cc(F)c(Cl)cc21 | . | 12µM* | -93* | 16µM* | 26µM* | 16µM*
CCOC(=O)C1(Cc2ccccc2)CCN(Cc2ccon2)CC1 | 9% | -4% | 6 | -23% | 3% | -26%
CCc1ccc(OCCNc2cc(N3CCNC(C)C3)ccc2[N+](=O)[O-])cc1 (stereo unspecified) | -4% | ? | -67* | ? | ? | 23µM*
COc1ccc(OCC(O)CN2CC(C)OC(C)C2)cc1 (stereo unspecified) | -2% | 2% | -5 | -1% | 8% | -1%
Cc1ccccc1NC(=O)Nc1nc(C(N)Cc2ccccc2)cs1 (stereo unspecified) | . | ? | -56* | 23µM* | 23µM* | 23µM*
Cc1cccc(Cn2c(=O)n(CCc3ccccc3)c(=O)c3c(C)c(C)sc32)c1 | . | . | . | ? | . | 21µM*
SMILES | ELG1 repair inh | HT1080 IDH1KD tx | IL1B secr inh | DT40 TDP1 no CPT | HT1080-NT tox | TDP1 cell CPT
Cc1cccc2c1-c1sc(C(=O)NCCCN3CCN(c4ccccc4F)CC3)cc1CO2 | . | . | . | 6.5µM* | . | ?
Cc1ccc(-c2nn(-c3cccc(F)c3)cc2CN2CCN(c3ccccn3)CC2)o1 | -7% | -8% | -2 | 23µM* | -1% | ?
COc1cccc(/C=N/NC(=O)c2nc(-c3ccccc3)cc(-c3ccccc3)n2)c1 | 7.3µM* | -2% | ? | 21µM* | -1% | 16µM*
COc1ccc(CN2CCN(C(=O)c3ccc(S(=O)(=O)N4CCCCCC4)cc3)CC2)cc1 | 10µM* | -28% | ? | 15µM* | 16µM* | ?
COc1ccc(Nc2cc(C(=O)NCCCN3CCN(C)CC3)c3ccccc3n2)cc1OC | 4% | -2% | ? | -18% | -2% | -15%
O=C1OCCN1C(=O)[C@H]1[C@H](c2ccccc2)C(c2ccc(F)cc2)=NN1c1ccc(Br)cc1 | 9% | -19% | -16 | ? | -7% | ?
CCOc1ccccc1NC(=O)c1cnn2c(C(F)F)cc(-c3ccccc3)nc12 | . | . | . | 23µM* | . | 15µM*
CC(C)C[C@@]12C(=O)N(c3cccc(F)c3)C(=O)N1[C@H](c1ccc(F)cc1)[C@@H]1C(=O)N(C3CCCCC3)C(=O)[C@@H]12 | 12% | 1% | -4 | ? | 1% | ?
COc1ccc(C(=O)Nc2ccc3c(c2)OCCO3)c(OC)c1 | . | 18% | -5 | -24% | 22% | -18%
COc1ccc(-c2csc(Nc3ccc(S(N)(=O)=O)cc3)n2)cc1OC | ? | -6% | -64* | ? | 3% | ?
Cn1c(NN)nc2c1c(=O)n(Cc1ccccc1)c(=O)n2C | 4% | -3% | ? | 2% | -5% | 3%
COc1ccccc1OCC(=O)Nc1cc(S(=O)(=O)N2CCOCC2)ccc1N1CCCCC1 | 26µM* | 3% | -55* | 15µM* | 20% | 18µM*
O=C(NCCc1csc(-c2cccnc2)n1)c1ccccc1Br | ? | 26% | 0 | -26% | 20% | -26%
CCOc1ccc(NC(=O)c2nc(S(=O)(=O)Cc3ccccc3C)ncc2Cl)cc1 | . | . | . | 0.71µM* | . | 1µM*
